# Source: PubChem
# This is a sample that favours compounds with a hit; in the whole collection about 3.9% have one here.
# Mtb FBA inh – inhibitors of M. tuberculosis fructose-bisphosphate aldolase | P9WQA3 | purified M. tuberculosis FBA, fluorescence read-out | inhibition, % at 1 µM | actives 2.3% (n = 360,000); in the data active means inhibition above about 27%;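 further: 0% = vehicle and 100% = reference inhibitor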
# Target sequence (P9WQA3 whole entry, looked up): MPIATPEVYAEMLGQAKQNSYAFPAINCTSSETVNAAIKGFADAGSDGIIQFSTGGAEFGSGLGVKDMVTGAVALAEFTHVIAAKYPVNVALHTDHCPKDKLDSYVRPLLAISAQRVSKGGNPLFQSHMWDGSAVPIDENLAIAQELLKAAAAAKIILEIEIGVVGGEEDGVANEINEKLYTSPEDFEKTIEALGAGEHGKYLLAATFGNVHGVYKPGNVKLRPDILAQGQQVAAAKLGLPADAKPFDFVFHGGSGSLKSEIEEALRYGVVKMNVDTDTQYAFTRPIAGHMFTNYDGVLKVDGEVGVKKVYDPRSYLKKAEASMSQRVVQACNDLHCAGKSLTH
# Vc quorum ag – quorum light induction in luxS cqsA deficient V. cholerae; AID 588436; activation, % at 18.7 µM; actives 0.16% (n = 350,000); V. cholerae BH1578 lux reporter, luminescence, 6 h; in the data active means activation mostly above about 9.7%, no sharp cut-off
# GDH-TPI inh – counter-screen for M. tuberculosis FBA inhibitors: GDH-TPI coupled enzymes; GDH-TPI coupled enzyme counterscreen, NADH absorbance; actives 1.2% (n = 360,000); inhibition, % at 4.8 µM;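 further: 0% = DMSO wells and 100% = wells lacking the enzyme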
# CCHF vOTU inh-1 – CCHFV vOTU protease inhibition. Pep-AMC fluorescence. inhibition, % at 11.5 µM. actives 0.55% (n = 370,000); further: 0% = vehicle wells with enzyme and 100% = no enzyme wells
# CCHF vOTU inh-2 – confirmation of CCHF virus vOTU protease inhibitors | shares compounds with CCHF vOTU inh-1 | Recombinant CCHFV vOTU, Pep-AMC fluorescence | inhibition, % at 11.5 µM | actives 17% (n = 1,900)
# Starred values were filed as active, the others as inactive; i = inactive; / = no result shown. Unless noted, no stated cut-off is given here; in the data, active means inhibition above about 30%; inactive means the rest.
SMILES,Mtb FBA inh,Vc quorum ag,GDH-TPI inh,CCHF vOTU inh-1,CCHF vOTU inh-2
COc1ccc2oc(=O)c(C(=O)NC3CCCCCC3)cc2c1,10,i,17,-6,/
Cc1cccc(C)c1-n1c(C)cc(/C=N\NC(=O)CC(=O)NC2CCCCC2)c1C,-3,0,10,31*,-4
CC(C)OC(=O)CSc1nc2cccnc2n1-c1ccc(F)cc1,-2,-2,-7,31*,-9
COc1ccc(Nc2nc(C)nc3c2oc2ccccc23)cc1,-2,-2,15,-7,/
CC(C)S(=O)(=O)NC(=O)C1(C)CCN1C(=O)Cc1ccccc1Cl (stereo not given),1,1,-4,2,/
Cc1ccc([C@H]2C(C(=O)O)=CC[C@@H](c3ccc(C)cc3)N2S(=O)(=O)c2ccccc2C)cc1,-1,i,4,35*,-6
Cc1ccc(CN2CCC2(C)C(=O)NC(C)C)cc1 (stereo not given),-3,i,-1,6,/
Cc1ccc(S(=O)(=O)N2CCN(CC(=O)N/N=C\c3ccncc3)CC2)cc1,3,1,8,11,/
O=C1CCCN1Cc1ncnn1-c1ccccc1,4,2,0,6,/
COc1cc(/C=C2/C(=N)N3N=C(CC(=O)N4CCOCC4)SC3=NC2=O)ccc1OCc1ccccc1F,0,-1,-9,/,/
CCC(C)(C)C1CCc2c(sc(NC(=O)c3ccccc3C(=O)O)c2C#N)C1 (stereo not given),0,-1,4,35*,24
CC1=NN(Cc2ccccc2)C(=O)C1,1,i,-7,36*,-19
OCC1OC(n2cnc3ncccc32)C(O)C1O (stereo not given),-1,/,/,-3,/
CC(C)C[C@H](NC(=O)c1[nH]cnc1C(=O)N[C@@H](C)C(=O)OCc1ccccc1)C(=O)OC(C)(C)C,2,-8,6,30*,15
COc1cccc(/C=N/Nc2nnc(C)n2N)c1OCc1ccccc1Cl,-8,-4,5,75*,-7
CNC(=S)N(Cc1ccc2c(c1)OCO2)C1CC(=O)N(c2ccccc2)C1=O (stereo not given),4,i,-1,0,/
O=C(NCc1ccccc1)c1ccc2nc(-c3ccco3)c(-c3ccco3)nc2c1,-1,/,7,49*,-1
CC(=O)N1CCn2c3c(c(=O)c4cc(C)ccc42)CCC31 (stereo not given),-3,i,3,101*,16
Cc1cc2cc(NC(=O)c3ccco3)ccc2[nH]1,0,0,4,33*,-11
COc1ccc(C2=NCCc3cc(OC)c(OC)cc32)cc1OC,-3,0,16,10,/
CCOC(=O)C1=C(C)OC(=CC=Cc2ccccc2)C1=O,0,i,10,30*,-9
CC1=NN(c2ccc(C(=O)O)cc2)C(=O)/C1=C\c1ccc(OC(=O)c2cccs2)cc1,-3,0,10,55*,7
Cc1ccc(-n2cccc2/C=C2/C(=N)N3C(=NC2=O)SN=C3S(C)(=O)=O)cc1Cl,0,0,14,52*,8
CCN1/C(=C/c2ccc3cc(C)ccc3[n+]2CC)Sc2ccccc21,-14,0,7,31*,2
CCOc1cccc(-c2c(C(=O)N/N=C(\C)c3ccccn3)nnn2-c2nonc2N)c1,8,-1,13,16,/
SMILES,Mtb FBA inh,Vc quorum ag,GDH-TPI inh,CCHF vOTU inh-1,CCHF vOTU inh-2
CC1=NN(c2ccc(Cl)cc2)C(=O)C1,1,0,-1,41*,-11
N#C/C(=N\Nc1cccc(Cl)c1)C(=O)c1ccccc1,-14,i,29,35*,-3
COc1ccc(C=NNc2nc3ccccc3s2)cc1,0,i,23,11,/
O=C(Cn1cc(C(F)(F)F)cc(Cl)c1=O)NC1CCS(=O)(=O)C1 (stereo not given),-3,-1,-13,-3,/
COc1cccc(C(=O)Nc2sc3c(c2C#N)CCN(C(C)=O)C3)c1,0,0,8,-1,/
Cc1ccc2oc(C(=O)NCCCN3CCOCC3)c(C)c2c1,15,-1,-2,3,/
Cc1cc(OCC(=O)NNC(=S)NC(=O)c2ccc(Br)o2)ccc1Cl,-2,/,-2,36*,-14
CSc1ncccc1C(=O)OCC(=O)N1CC2(C)CC1CC(C)(C)C2 (stereo not given),-1,3,1,-8,/
CC(C)C1NC2(C(=O)c3ccccc3C2=O)C2C(=O)N(c3ccc(F)cc3)C(=O)C12 (stereo not given),-2,0,-7,52*,-22
CCOC(=O)c1ccc(N/C=C/C(=O)C(C)(C)C)cc1,-1,i,27,7,/
COc1ccc(/C=N/Nc2ccc(C(=O)O)cc2)cc1Br,2,i,24,0,/
N#C/C(=N\Nc1ccccc1Cl)C(=O)c1ccccc1,-6,i,18,-4,/
Cc1nc2ccccn2c1C(=O)N/N=C/c1ccccc1[N+](=O)[O-],3,-12,30,-2,/
O=C1C(=O)c2ccccc2-c2ccccc21,-5,i,0,114*,96*
CC(C)CNC(=O)C1(C)CCCCCN1Cc1ccccc1-c1ccccc1 (stereo not given),0,i,2,35*,9
COC(=O)CSc1[nH]c2ccc(Br)cc2c1[N+](=O)[O-],-1,0,-4,33*,1
Cn1c(N)c(C(=O)COC(=O)c2ccc([N+](=O)[O-])o2)c(=O)n(C)c1=O,0,i,1,44*,-5
CCOC(=O)c1c(C)oc2c1c(C=NCC1CCCO1)c(O)c1ccccc12 (stereo not given),-1,5,8,35*,53*
CC1=C(C(=O)OCC(C)C)C2(O)C(=O)c3ccccc3C2(O)N1 (stereo not given),-3,0,0,30*,-18
CC1(C)CC2CC(C)(CN2C(=O)COC(=O)c2ccccc2C(F)(F)F)C1 (stereo not given),-2,i,-4,33*,16
COc1ccc(CCNC(=O)c2ccc(N(C)S(=O)(=O)c3ccccc3)cc2)cc1,1,1,-4,-1,/
CC(C)C[C@H]1CNC(=S)N1C[C@H]1CCCN1C[C@H](CC(C)C)N1C[C@H](Cc2ccccc2)N(CCc2ccccc2)C1=S,4,/,/,5,/
COc1cccc(/C=N/NC(=O)CC2C(=O)NN=C2C)c1OC (stereo not given),12,-6,12,11,/
O=C(Nc1nc2nccc(-c3ccccc3)n2n1)c1ccccc1,5,-1,8,1,/
CC1(C)CNC(=O)c2sc(N3CCCCC3)nc2C1,-1,0,10,-1,/
Cc1ccc(S(=O)(=O)Nc2ccc3ccccc3c2[N+](=O)[O-])cc1,0,i,11,35*,14
Cc1nc2c(nc1C)C(=O)c1ccccc1C2=O,-1,i,6,32*,21
